Bioassay records as filed in PubChem.
In the library only some 4.5% were active in any assay of this set; here they are far more common.
ALR H2O2 inh: blocks human ALR sulfhydryl oxidase activity | AID 485317 | purified ALR, DTT oxidation, H2O2 HRP-luminol luminescence | inhibition, % (concentration not given with the values) | 290,000 tested, 3.8% active | P55789;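 active means mean replicate inhibition above about 79%, with every replicate also reaching it, limit read from the data; inconclusive means only one of the two criteria met; inactive means mean below limit and not every replicate reaching it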
Target sequence (P55789 whole entry, looked up): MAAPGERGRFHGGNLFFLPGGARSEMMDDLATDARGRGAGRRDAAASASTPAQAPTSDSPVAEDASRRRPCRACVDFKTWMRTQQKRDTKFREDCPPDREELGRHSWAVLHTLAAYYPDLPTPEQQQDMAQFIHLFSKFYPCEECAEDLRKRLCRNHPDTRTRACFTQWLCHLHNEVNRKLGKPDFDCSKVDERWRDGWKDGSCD
GRK2 aptamer HTS: inhibitors of human GRK2 displacing RNA aptamer; inhibition of aptamer binding, % at 10 µM; 330,000 tested, 0.59% active; P25098; bead flow cytometry, FAM-aptamer displacement from GRK2; AID 488847;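 active means inhibition of aptamer binding above 40%, roughly 3 SD of noise, on plates passing a quality check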;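 further: median bead fluorescence of bound FAM aptamer so fluorescent compounds give negative values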
Rce1 inh: inhibitors of yeast Ras-converting enzyme. AID 2563. calls only. yeast membranes, quenched prenylated peptide cleavage fluorescence. 290,000 tested, 0.27% active;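 active means fall in fluorescence gain of 50% or more versus controls, with final raw signal at or below 3038400; inconclusive means same 50% fall but final raw signal above 3038400; inactive means fall in fluorescence gain under 50%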
Efflux pump mplx: antifungal efflux pump inhibition, Nile Red retention; AID 485275; 330,000 tested, 0.44% active; inhibition, % at 10 µM; S. cerevisiae Candida pump triplex;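 active means plate passing quality check with inhibition over a set limit, or well fluorescence over plate mean plus 4 SD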;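 further: Nile Red retained in pooled yeast measured as flow cytometry median fluorescence; higher means more Nile Red kept so more efflux inhibition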
HDAC3 inhib: inhibitors of human histone deacetylase 3; O15379; recombinant HDAC3, fluorogenic peptide/trypsin coupled, fluorescence; 320,000 tested, 0.15% active; inhibition, % at 8.3 µM; in the data active means inhibition above about 26%, passing the limit was not always enough; inconclusive means no clear call, values can overlap the other calls
Target sequence (O15379 whole entry, looked up): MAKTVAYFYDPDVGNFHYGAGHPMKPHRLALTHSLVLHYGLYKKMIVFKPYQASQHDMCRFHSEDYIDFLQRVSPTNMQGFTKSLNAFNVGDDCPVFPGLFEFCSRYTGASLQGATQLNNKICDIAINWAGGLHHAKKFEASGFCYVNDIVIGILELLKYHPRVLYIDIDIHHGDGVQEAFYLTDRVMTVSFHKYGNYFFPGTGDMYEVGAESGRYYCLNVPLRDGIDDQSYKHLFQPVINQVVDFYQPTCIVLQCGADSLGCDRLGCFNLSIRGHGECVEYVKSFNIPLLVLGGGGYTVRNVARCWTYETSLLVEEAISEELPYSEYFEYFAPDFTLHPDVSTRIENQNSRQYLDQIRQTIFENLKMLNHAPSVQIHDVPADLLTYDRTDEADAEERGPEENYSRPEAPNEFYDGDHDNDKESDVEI
Rtt109 HAT inh: blocks Candida albicans Rtt109/Vps75 acetyltransferase activity; Q5AAJ8; purified Rtt109/Vps75, ThioGlo CoA-SH fluorescence, 4 h; inhibition, % at 34.9 µM; 330,000 tested, 0.16% active;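 active means inhibition of at least 50% in every replicate; inconclusive means best replicate reaches 50% inhibition but some replicates fall short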
Cmpd fluor yeast: counter-screen for efflux pump inhibitors: compound fluorescence; shares compounds with Efflux pump mplx; S. cerevisiae AD/pABC3, flow cytometry; fluorescence ratio to DMSO, % at 10 µM; 1,700 tested, 4% active;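 active means fluorescence ratio to DMSO above its plate's cutoff, the plate mean ratio plus 5 SD, cut at about 210% in these data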;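 further: unstained yeast with no Nile Red so the signal is compound autofluorescence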
CaMdr1 efflux inh: inhibitors of Candida albicans Mdr1 efflux pump; inhibition, % at 10 µM; AID 588518; S. cerevisiae AD/CaMDR1, Nile Red efflux, flow cytometry; 1,700 tested, 1% active; shares compounds with Efflux pump mplx; in the data active means inhibition above about 26%;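 further: higher means more Nile Red retained so more efflux inhibition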
CaCdr2 efflux inh: inhibitors of Candida albicans Cdr2 efflux pump. 1,700 tested, 4% active. AID 588520. Nile Red retention ratio vs DMSO, % at 10 µM. shares compounds with Efflux pump mplx. S. cerevisiae AD/CaCDR2, Nile Red retention, flow cytometry; in the data active means Nile Red retention ratio vs DMSO above about 190%;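 further: higher ratio means more blocking of Cdr2 efflux of the dye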
Cdr1 pump inh: Candida Cdr1 efflux pump inhibition | shares compounds with Efflux pump mplx | S. cerevisiae AD/CaCDR1, Nile Red efflux, flow cytometry | inhibition, % at 10 µM | 1,700 tested, 1% active | AID 588522;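 active means inhibition above the screen-wide mean plus twice its standard deviation, cut at about 32% in these data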
Hits are given with their value; – = inactive; ? = inconclusive; · = not tested or not shown.

SMILES | ALR H2O2 inh | GRK2 aptamer HTS | Rce1 inh | Efflux pump mplx | HDAC3 inhib | Rtt109 HAT inh | Cmpd fluor yeast | CaMdr1 efflux inh | CaCdr2 efflux inh | Cdr1 pump inh
COC(=O)N/N=C/c1cc(C)n(-c2ccc(Br)cc2)c1C | – | – | – | – | – | – | · | · | · | ·
CCn1c(SCC(=O)Nc2cc(OC)ccc2OC)nc2c(c1=O)SCC2 | – | – | – | – | · | – | · | · | · | ·
O=C(O)C1CC=CCC1C(=O)NCc1ccccc1 (centres undefined) | – | – | – | – | – | – | · | · | · | ·
COC(=O)c1sc(-c2ccccc2)cc1NC(=O)C1CC1 | – | – | – | – | – | – | · | · | · | ·
O=C(NNC(=O)c1cccs1)c1ccc(S(=O)(=O)N2CCCCC2)cc1 | – | – | – | 11.4 | – | – | – | – | – | –
CN(C)/C(CN1CCN(C=O)CC1)=C1\N=C(c2ccccc2)OC1=O | – | – | – | 0.5 | – | – | – | – | – | –
Cc1ccc(-c2nc(CS(=O)CC(=O)NCc3ccc(F)cc3)c(C)o2)cc1 (centres undefined) | 98.8 | – | – | – | – | – | · | · | · | ·
CCCCn1c(N)c(N(CCOC)C(=O)c2cc(C)oc2C)c(=O)[nH]c1=O | – | – | – | – | – | – | · | · | · | ·
COc1ccc(/C=N/NC(=O)c2cccc(OC(F)(F)C(F)F)c2)cc1O | 96 | – | – | – | – | – | · | · | · | ·
COc1ccc(NCc2nnc(SCC(=O)Nc3ccccc3OC)o2)cc1 | – | – | – | – | – | – | · | · | · | ·
CC(C)c1ccc(C(=O)NC(=S)Nc2ccc3[nH]c(=O)[nH]c3c2)cc1 | – | – | · | – | – | – | – | – | – | –
O=C(CSCCO)Nc1cccc(C(F)(F)F)c1 | – | – | – | – | – | – | · | · | · | ·
CC(C)(C)OC(=O)NCc1ccc(NC(=O)c2nc[nH]c2C(=O)NCCCCCCNC(=O)c2[nH]cnc2C(=O)Nc2ccc(CNC(=O)OC(C)(C)C)cc2)cc1 | – | – | · | 1.8 | – | – | – | – | – | –
CCN1CCN(C2=CC3=CC(=C(C#N)C#N)CCC3CC2)CC1 (centres undefined) | · | · | · | · | · | – | – | – | 203 | –
COc1cccc(C(=O)NCc2nnc(SCC(=O)Nc3nccs3)n2-c2cccc(C)c2)c1 | – | – | – | – | – | 61.4 | · | · | · | ·
N#CC(C#N)=C1C=C2C=C(N3CCOCC3)CCC2CC1 (centres undefined) | · | · | – | · | · | – | – | – | 206 | –
Clc1ccc(OCc2nc(-c3ccncc3)no2)cc1 | – | – | – | – | – | – | · | · | · | ·
CCC(C)/C(C)=N/NC(=O)c1ccc(COc2ccc(Cl)c(C)c2)cc1 (centres undefined) | 99.1 | – | · | – | – | – | · | · | · | ·
O=C(/C=C/C(=O)N1CCc2ccccc2C1)N1CCc2ccccc2C1 | 85 | – | – | – | – | – | · | · | · | ·
Cc1cccc(NC(=S)NCCc2ccccn2)c1 | – | – | · | – | – | – | · | · | · | ·
Cc1ccc(-c2c[n+](Cc3ccc(Cl)c(Cl)c3)c3n2CCC3)cc1 | – | – | – | 17.7 | – | – | – | – | – | –
COCC1CCN(C(=O)c2cc(COc3ccc(OC)c4ccccc34)on2)C1 (centres undefined) | · | – | – | 7.2 | – | – | – | – | – | –
O=c1c2ccccc2nnn1Cc1ccccn1 | – | – | – | 8.2 | – | – | – | – | – | –
O=C(Nc1ccccc1O)c1cc2cc(Br)ccc2oc1=O | – | – | – | 1.3 | – | – | – | – | – | –
COc1ccc(CCC(=O)NNC(=O)Cn2nc(C)cc2C)cc1 | – | – | – | 5.5 | – | – | – | – | – | –
SMILES | ALR H2O2 inh | GRK2 aptamer HTS | Rce1 inh | Efflux pump mplx | HDAC3 inhib | Rtt109 HAT inh | Cmpd fluor yeast | CaMdr1 efflux inh | CaCdr2 efflux inh | Cdr1 pump inh
Cn1c(-c2ccc(F)cc2)cnc1NCc1cccc([N+](=O)[O-])c1 | – | – | – | – | – | – | · | · | · | ·
CSc1ccccc1C(=O)C1CCCN(C(=O)c2ccc(N3CCOCC3)cc2)C1 (centres undefined) | – | – | – | – | – | – | · | · | · | ·
Cc1ccc(NC(=O)CN(C)C(=O)Cc2c[nH]c3ccccc23)cc1 | – | – | · | – | – | – | · | · | · | ·
COc1ccc(S(=O)(=O)N2CCOC2CNC(=O)C(=O)NCc2ccccc2Cl)cc1 (centres undefined) | – | – | – | – | – | – | – | – | – | –
COC(=O)c1cc(S(=O)(=O)NCCc2sccc2C)c[nH]1 | – | – | – | – | – | – | · | · | · | ·
Cc1cc(C(=O)Nc2ccc(C(=O)O)cc2)c(C)o1 | · | – | – | – | – | – | · | · | · | ·
CC1=C(C)CC(C(=O)Nc2cccc([N+](=O)[O-])c2)C(C(=O)O)C1 (centres undefined) | – | – | – | 34.8 | – | – | – | – | – | –
CN(c1ccccc1)c1ccc(/C=C(\C#N)c2nnc3n2CCCCC3)cc1[N+](=O)[O-] | – | – | – | 16.4 | – | – | – | – | – | –
Cc1ccc(S(=O)(=O)NC(=O)c2ccccc2C)cc1 | – | – | – | – | · | – | · | · | · | ·
Cn1c(=O)c2c(nc(N3CCOCC3)n2C/C=C/c2ccccc2)n(C)c1=O | – | – | – | – | – | · | · | · | · | ·
COc1ccc(OCc2cc(C(=O)NC(C)Cc3ccccn3)no2)c(Cl)c1 (centres undefined) | – | – | – | 1.6 | – | – | – | – | – | –
Clc1cccc(C2CCN(Cc3nc(CC4CC4)no3)C2)c1 (centres undefined) | – | – | – | – | – | – | · | · | · | ·
CC(=O)Nc1ccc(S(=O)(=O)N(C)c2ccccc2)cc1 | – | – | – | – | – | – | · | · | · | ·
CC(Sc1nn(-c2ccccc2)c(=S)s1)C(=O)NCC1CCCO1 (centres undefined) | – | – | · | – | – | – | · | · | · | ·
CC(NC(=O)c1cccc(S(=O)(=O)N2CCN(Cc3ccccc3)CC2)c1)c1ccccc1Cl (centres undefined) | · | · | · | · | · | – | · | · | · | ·
CCn1cc(CNC(=O)c2cccc([N+](=O)[O-])c2)c(C)n1 | – | – | – | 11.1 | – | – | – | – | – | –
COc1cc(OC)c(C2C(C(=O)Nc3ccc(C)cc3C)=C(C)Nc3ncnn32)cc1OC (centres undefined) | – | – | – | 0.8 | – | – | – | – | – | –
